Screening results deposited in PubChem by National Center for Advancing Translational Sciences (NCATS).
MCF10A rereplic: induces DNA re-replication in MCF 10a normal breast cells; 350,000 tested, 2.9% active; Potency, µM (doses to about 46.1 µM), without a hit: top-dose activity, positive = re-replication, most hits filed as activators; MCF 10A DNA re-replication, Hoechst nuclear intensity, 48 h; further: potency means the concentration at half of the fitted maximal effect; % of control where 0% means no effect; nearly all actives have a fitted effect of over 50% in size
Giardia kill: kills Giardia lamblia; Giardia lamblia trophozoite viability; activity change, % at 7.66 µM, hits read low; AID 540267; 340,000 tested, 0.15% active; in the data active means activity change below about -80%; inconclusive means between about -30% and that limit;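 further: parasites exposed to compound for two days anaerobically before the ATP read; on the % scale 0 is the no-effect control and ±100 the full control effect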
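ATP-content bioluminescence gauges trophozoite survival. Cells (100/well) receive compound and incubate anaerobically for 48 hrs at 37 deg C; detection reagent follows for 15-30 min at room temperature.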
KB-V1 cytotox: KB-V1 MDR subline cytotoxicity | KB-V1 MDR cells viability, CellTiter-Glo, 72 h | Potency, µM (highest dose often 46.1 µM), most hits filed as cytotoxic | 400,000 tested, 3.4% active | AID 1347076; further: potency means the concentration at half of the fitted maximal effect; on the % scale 0 is the no-effect control and ±100 the full control effect; nearly all actives have a fitted effect of over 60% in size
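Following 72 h at 37 degrees C with compound, KB-V1 cell viability was read by CellTiter-Glo luminescence, medium being phenol-red-free DMEM plus 10% FBS; concentration-response parameters came from normalized, curve-fitted qHTS data.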
KB-3-1 cytotox: KB-3-1 parental cell cytotoxicity | KB-3-1 viability, CellTiter-Glo ATP luminescence, 72 h | Potency, µM (highest dose often 46.1 µM), actives largely listed as cytotoxic | 400,000 tested, 1.4% active; further: potency means the concentration at half of the fitted maximal effect; on the % scale 0 is the no-effect control and ±100 the full control effect; nearly all actives have a fitted effect of over 60% in size
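Parental KB-3-1 viability, qHTS format: 72 h compound exposure, 37 °C; CellTiter-Glo; media-only wells and DMSO plates as controls; concentration-effect fits on corrected data.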
SW480 rereplic: induces DNA re-replication in SW480 colon adenocarcinoma cells; Potency, µM (titrated, usually from 46.1 µM), for inactives: top-dose re-replication activation, actives largely listed as activators; SW480 DNA re-replication, Hoechst DNA content imaging, 48 h; AID 624297; 340,000 tested, 1.8% active; further: potency means the concentration at half of the fitted maximal effect; % of control where 0% means no effect; nearly all actives have a fitted effect of over 55% in size
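Quantitative HTS format with DMSO vehicle controls; 48 hr drug incubation at 37 C, then 40 min Hoechst staining and scanning imager measurement at 405 nm excitation.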
S-ASM inh: inhibitors of human secretory acid sphingomyelinase; Potency, µM (titrated, usually from 57.5 µM), for inactives: at the highest dose activity change, negative = inhibition, most hits filed as inhibitors; P17405; AID 504937; placental ASM, HMU-PC fluorogenic substrate, 60 min; 340,000 tested, 0.006% active; further: potency means the concentration at half of the fitted maximal effect
Target sequence (P17405 47-631 limits assumed): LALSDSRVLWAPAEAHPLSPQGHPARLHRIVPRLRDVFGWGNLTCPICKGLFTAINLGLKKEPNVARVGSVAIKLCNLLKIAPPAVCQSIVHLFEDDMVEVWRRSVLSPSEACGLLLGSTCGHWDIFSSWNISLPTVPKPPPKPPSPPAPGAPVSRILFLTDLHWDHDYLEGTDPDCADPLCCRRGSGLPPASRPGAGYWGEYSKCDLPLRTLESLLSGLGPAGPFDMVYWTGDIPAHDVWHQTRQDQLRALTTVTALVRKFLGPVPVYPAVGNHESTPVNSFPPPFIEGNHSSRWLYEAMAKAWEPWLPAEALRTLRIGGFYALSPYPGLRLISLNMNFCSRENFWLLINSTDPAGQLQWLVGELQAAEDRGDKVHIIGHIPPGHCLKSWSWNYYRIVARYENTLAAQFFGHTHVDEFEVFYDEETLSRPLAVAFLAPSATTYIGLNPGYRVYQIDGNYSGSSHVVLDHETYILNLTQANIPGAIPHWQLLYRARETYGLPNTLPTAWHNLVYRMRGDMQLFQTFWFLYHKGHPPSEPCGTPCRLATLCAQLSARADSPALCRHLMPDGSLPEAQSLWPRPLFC
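Fluorescence read-out (Ex 386 nm, Em 447 nm) after stopping the reaction at pH 10. Enzyme: ASM from human placenta; substrate HMU-PC0, 9 uM final; 60 min, 37 °C. Compound preincubation 10 min, ambient temperature.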
* marks the source's active call; other numbers are inactive results; i = inactive; ? = inconclusive; nt = not tested or not shown. In the library only some 6.9% were active in any assay of this set; here they are far more common. Unless noted, the call rests on the fitted dose curve; in most records, active means well fitted curve in the direction sought with a large enough effect; inconclusive means small, poorly fitted or top-dose-only effect, or another doubt; inactive means no such curve, though single readings can be large; an effect the other way counts as inactive or inconclusive.

SMILES | MCF10A rereplic | Giardia kill | KB-V1 cytotox | KB-3-1 cytotox | SW480 rereplic | S-ASM inh
CSc1ccc(NC(=O)C2(C)CCN2C(=O)Cc2ccc(C(C)(C)C)cc2)cc1 (centres undefined) | nt | nt | 16.4µM* | ? | nt | nt
O=[N+]([O-])c1ccc(/C=C/C2=NN(c3ccccc3)C(c3ccco3)C2)o1 (centres undefined) | 2.6% | ? | ? | 7.31µM* | -5.3% | -7.8%
CCOC(=O)c1c(NC(=O)c2ccccc2N(C)S(=O)(=O)c2ccccc2)sc2c1CCCC2 | ? | -10.9 | 5.8µM* | 2.91µM* | 5.17µM* | 37.1%
COc1ccc(C(=O)c2oc3ccccc3c2NC(=O)COc2c(C)cc(C)cc2C)cc1 | nt | nt | i | i | nt | nt
COc1ccc(N=C2SC(CC(=O)Nc3ccc(OC)cc3OC)C(=O)N2C)cc1 (centres undefined) | 11.7% | 2.9 | 18.4µM* | i | -0.2% | -2.0%
CCOc1ccc(CN(C)C(=O)c2ccc(S(=O)(=O)N(C)c3ccccc3OC)cc2)cc1 | 15.8% | 8.7 | i | ? | 6.1% | -0.7%
COc1ccc(Cl)cc1C(=O)Nc1ccccc1N1CCN(C)CC1 | 27.5% | 10.8 | 5.8µM* | i | 14.3% | 2.9%
COc1cc2c(cc1OC)CN(C(=O)c1cccc(S(=O)(=O)N3CCc4ccccc43)c1)CC2 | ? | 4.1 | 20.6µM* | i | 25.4% | -2.9%
CCOc1ccc(NC(=O)CCCc2nc(-c3cccc(OC)c3)no2)cc1 | nt | nt | i | i | nt | nt
COc1ccc(CC(=O)Nc2c3c(nn2-c2cccc(Cl)c2)CS(=O)(=O)C3)cc1 | 23.2% | -1.9 | 16.4µM* | i | -4.1% | 2.4%
Cc1cc(C)c(C(=O)/C=C/c2ccc(C(C)C)cc2)c(=O)[nH]1 | 13µM* | -4.3 | 16.4µM* | i | ? | -4.3%
CCC(=O)N1CCN(c2ccc(Cl)cc2NC(=O)c2cccc([N+](=O)[O-])c2)CC1 | ? | -11.0 | i | i | -7.7% | -1.9%
CN(Cc1c(C(=O)N/N=C/c2cccc(O)c2)nnn1-c1nonc1N)C1CCCCC1 | -0.5% | ? | ? | i | 5.8% | -3.1%
Cc1ccccc1OCCn1c(CCNC(=O)C2CCCCC2)nc2ccccc21 | nt | 8.9 | i | i | nt | nt
CC(C)(C)c1ccc(OCCCn2ccnc2)cc1 | ? | ? | i | i | 2.0% | -1.7%
O=C(C[n+]1csc2ccccc21)c1cccc([N+](=O)[O-])c1 | nt | nt | i | i | nt | nt
CCOC(=O)c1[nH]c2cc(OC)c(OC)cc2c1NC(=O)c1ccc2c(c1)OCO2 | 0.3% | 3.7 | i | i | 0.0% | 18.3%
CCN1CCN(c2ccc(NC(=O)c3ccc([N+](=O)[O-])o3)cc2Cl)CC1 | 1.3µM* | ? | ? | i | 1.4% | -4.0%
CCCOc1ccc2oc(=O)c3c(c2c1)CCCN3C(=O)CN1CCCC(C(=O)OCC)C1 (centres undefined) | 10.1% | 31.5 | 11.6µM* | i | 3.4% | 8.7%
Nc1nc(CN2CCN(c3ccccc3F)CC2)nc(Nc2ccc3c(c2)OCCO3)n1 | ? | -1.6 | 9.2µM* | ? | 40.0% | 0.5%
O=C(/C=C/c1cccc([N+](=O)[O-])c1)Nc1cccc(NC(=O)c2ccco2)c1 | 16.4µM* | 13.5 | ? | ? | 18.5% | -13.9%
COc1ccc(C(=O)Nc2nc3c(s2)CCCC3)cc1S(=O)(=O)N1CCCc2ccccc21 | ? | 15.6 | 5.17µM* | ? | ? | -1.7%
Cc1ccc(-c2cnn3c(N4CCOCC4)cc(C)nc23)cc1 | -4.3% | -5.4 | i | i | -0.9% | -2.3%
COc1ccc(C)cc1NC(=O)CO/N=C(\N)CC(=O)Nc1ccccc1OC | -2.6% | 40.5 | i | i | -3.5% | -0.9%
O=C(CSc1ccc(F)cc1)N1CCC(c2nc3ccccc3s2)CC1 | -2.7% | -9.5 | i | i | 4.5% | -1.2%
SMILES | MCF10A rereplic | Giardia kill | KB-V1 cytotox | KB-3-1 cytotox | SW480 rereplic | S-ASM inh
Cc1nc([N+](=O)[O-])cn1CC(O)c1ccc2c(c1)OCCCO2 (centres undefined) | nt | nt | i | i | nt | nt
Cc1cccc(NS(=O)(=O)c2cccs2)c1 | -2.3% | 18.7 | i | i | -4.7% | -1.5%
CNc1ccc(Br)cc(C(=O)/C=C/c2ccc(OC)cc2)c1=O | ? | -4.7 | ? | ? | -5.9% | -0.9%
COc1ccc(C(=O)C(=NNc2ccccc2)c2ccc(OC)cc2)cc1 | 0.7% | 6.4 | i | i | 2.9% | -26.2%
CCC1=C[C@@H]2CN(C1)Cc1c([nH]c3ccccc13)[C@@](C(=O)OC)(c1cc3c(cc1OC)N(C)[C@H]1[C@@](O)(C(=O)OC)[C@H](OC(C)=O)[C@]4(CC)C=CCN5CC[C@]31[C@@H]54)C2 | nt | nt | ? | 0.0291µM* | nt | nt
CCc1ccc(Nc2nnc(SCC(=O)Nc3cccnc3Cl)s2)cc1 | 1.1% | -17.9 | 16.4µM* | i | 6.0% | -3.8%
COCCn1c(C)cc(C(=O)COC(=O)c2ccccc2Br)c1C | 2.0% | ? | i | i | 5.7% | -1.4%
CCOC(=O)c1ccccc1NC(=O)C1CCN(c2ncnc3sc(C)c(C)c23)CC1 | ? | -1.4 | 23.1µM* | ? | -10.1% | -2.0%
CC(Cl)OC(=O)Nc1cccc2cccnc12 (centres undefined) | nt | -8.1 | nt | nt | nt | nt
Cc1[nH]c2ccccc2c1C1(O)C(=O)N(Cc2ccccc2)c2ccc(Br)cc21 (centres undefined) | nt | nt | i | i | nt | nt
CN(CC(=O)N1CC=C(c2ccccc2)CC1)S(=O)(=O)c1ccc2c(c1)c(=O)n(C)c(=O)n2C | 14.6% | 49.1 | i | i | -3.3% | -7.9%
COc1ccccc1NC(=O)CCCCCN1C(=O)c2cccc([N+](=O)[O-])c2C1=O | 0.92µM* | -19.7 | i | i | -22.9% | 5.0%
CCN(CC)C(=O)c1ccc(-c2nnc(Nc3ccc(O)cc3)c3ccccc23)cc1 | -3.4% | 12.5 | i | i | -2.1% | -3.9%
COc1ccc(S(=O)(=O)Nc2ccccc2-c2nnn(CC(=O)Nc3ccccc3OC)n2)cc1 | ? | 10.5 | i | i | ? | -1.0%
O=C(Nc1ccc(Cl)c(S(=O)(=O)N2CCCCC2)c1)c1ccncc1 | 11.8% | -12.2 | ? | i | 2.1% | -1.5%
Cc1c(/C=N\NC(=O)C2COc3ccccc3O2)c2ccccc2n1C (centres undefined) | ? | -9.7 | ? | ? | nt | ?
Cc1ccc(-c2cc(-c3ccccc3)c3c(N)c(S(C)(=O)=O)sc3n2)cc1 | ? | -8.5 | ? | ? | 11.6µM* | 199.8%
Cc1ccc(C(C)c2c(C)c([N+](=O)[O-])cc(C)c2[N+](=O)[O-])cn1 (centres undefined) | 2.3% | -27.5 | i | i | -5.6% | -4.1%
CCC(=O)c1ccc(N2CCN(C(=O)c3ccccc3)CC2)c(F)c1 | 9.4% | 6.9 | i | i | -10.8% | -4.4%
Oc1ccc(Br)cc1C1C=C(c2ccc3c(c2)OCO3)NC(c2ccc(F)c(Br)c2)N1 (centres undefined) | nt | -13.9 | nt | nt | nt | nt
Cc1cccc(NC(=O)C(c2cccc([N+](=O)[O-])c2)N2CCCCC2)c1 (centres undefined) | 5.5% | 10.8 | 14.6µM* | i | 27.9% | 1.2%
O=C(O)c1ccccc1C=NNc1ccc([N+](=O)[O-])cn1 | -23.0% | 6.5 | i | i | -2.5% | -1.2%
CCCN(CC(=O)Nc1cc(Cl)ccc1Cl)C(=O)/C=C/c1cc(OC)ccc1OC | 20.6µM* | 14.5 | i | i | ? | i
